Measurements published in PubChem BioAssay (NCI).
About 83,000 compounds went through this panel and 20% of them were active in at least one assay; those are over-represented in the sample as a whole.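 Compound tested at a single concentration for 48 hours in 96-well plates; a percent growth value below 10 was scored as active.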 Unmarked numbers belong to inactive results. Calls of active or inactive are those of the source.

How the values were obtained:
Assay in all cases: NCI-60 one-dose screen, 48 h (100 = growth as untreated, 0 = no growth, -100 = all killed)
Settings in all cases: 10 µM unless noted
NCI-H23 lung = system: NCI-H23 lung
NCI-H226 lung = system: NCI-H226 lung
NCI-H322M lung = system: NCI-H322M lung
HOP-62 NSCLC = system: HOP-62 NSCLC
NCI-H460 lung = system: NCI-H460 lung
HOP-92 NSCLC = system: HOP-92 NSCLC
NCI-H522 lung = system: NCI-H522 lung
A549/ATCC NSCLC = system: A549/ATCC NSCLC
786-0 renal = system: 786-0 renal
COLO 205 colon = system: COLO 205 colon
DU-145 prostate = system: DU-145 prostate
K-562 leukemia = system: K-562 leukemia
MALME-3M melanoma = system: MALME-3M melanoma
MDA-MB-231 breast = system: MDA-MB-231 breast
RXF 393 renal = system: RXF 393 renal
SF-268 CNS = system: SF-268 CNS
SF-295 CNS = system: SF-295 CNS
SF-539 CNS = system: SF-539 CNS
UACC-257 melanoma = system: UACC-257 melanoma
M14 melanoma = system: M14 melanoma

SMILES	growth (NCI-H23 lung) [%]	growth (NCI-H226 lung)	growth (NCI-H322M lung)	growth (HOP-62 NSCLC)	growth (NCI-H460 lung)	growth (HOP-92 NSCLC)	growth (NCI-H522 lung)	growth (A549/ATCC NSCLC)	growth (786-0 renal)	growth (COLO 205 colon)	growth (DU-145 prostate)	growth (K-562 leukemia)	growth (MALME-3M melanoma)	growth (MDA-MB-231 breast)	growth (RXF 393 renal)	growth (SF-268 CNS)	growth (SF-295 CNS)	growth (SF-539 CNS)	growth (UACC-257 melanoma)	growth (M14 melanoma)
COc1ccc2c(c1)[n+]([O-])c(C(=O)/C=C/C=C(\Cl)c1cc(OC)c(OC)c(OC)c1)c(C)[n+]2[O-]	79.7	103%	87.5%	-3.57% (active)	102%	61.3%	56.6%	98.4%	61.4%	127%	96.7%	110%	61.5%	74.9%	47.8%	47.1%	21.3%	66.8%	108%	102%
Cc1ccc(C2=Nc3c(N)ncnc3NC(c3ccc4c(c3)OCO4)C2)cc1 (stereo not drawn)	74.3	85.1%	102%	64.5%	42.4%	8.52% (active)	47.2%	56.4%	80.8%	37.3%	98%	14.8%	51.8%	61.3%	59.4%	72.9%	40.8%	67.7%	96.2%	39%
COc1ccc(C(c2cc(OC)c(OC)c(OC)c2)N2CCN(c3ccccc3)CC2)cc1 (stereo not drawn)	84.4	101%	83.7%	88.9%	96.9%	86.7%	56.5%	85.7%	101%	92.7%	113%	41.6%	99.7%	92.3%	96.2%	95.8%	92.3%	94.4%	81.3%	76.3%
CCOC(=O)C(=Cc1cccc(Cl)c1)C(=O)OCC	57.2	-65.4% (active)	84.2%	85.2%	74.4%	13.2%	-42.9% (active)	46.9%	7.82% (active)	-2.83% (active)	28%	-11.1% (active)	-27.5% (active)	1.37% (active)	-27.8% (active)	26.4%	77.2%	9.28% (active)	26.1%	11.9%
COc1ccc(-c2cn(-c3cc(OC)c(OC)c(OC)c3)c(=O)n2C(C)=O)cc1	94.9	88.1%	99.6%	83.7%	106%	94.2%	73.5%	91.8%	35.4%	119%	106%	61.7%	90.6%	76.7%	109%	107%	78.6%	97%	82%	92.6%
Cc1ccc(Sc2nnc(/N=C3\C(=O)Nc4ccccc43)s2)cc1	107	106%	97.1%	96.5%	104%	96.4%	94.6%	92.1%	99.5%	–	114%	95.5%	102%	104%	120%	98.9%	105%	101%	94.2%	–
O=C(N/N=C/c1ccc(F)cc1)c1ccc(C(F)(F)F)nc1Nc1cccc(C(F)(F)F)c1	11.3	9.45% (active)	-14.5% (active)	-14.1% (active)	-17.7% (active)	-25.2% (active)	-15.9% (active)	-10.9% (active)	-29.7% (active)	–	17.9%	-6.25% (active)	2.96% (active)	-11.5% (active)	-10.7% (active)	9.8% (active)	-44.5% (active)	-0.388% (active)	-2.34% (active)	19.9%
Nc1c(C(=O)Nc2ccccc2Cl)sc2nc3c(cc12)C(O)CCC3 (stereo not drawn)	44.2	52.8%	60.2%	41.8%	24.5%	46.4%	-33.7% (active)	25.4%	48.1%	–	14.4%	10.9%	76.2%	58.2%	19.6%	65.6%	22.8%	3.94% (active)	56.8%	19.9%
COc1cc(/C=C\c2cc(/C=C\c3ccc(O)c(OC)c3)n(C(=O)COc3ccc(Cl)cc3Cl)n2)ccc1O	14.1	26.5%	40.8%	11.3%	9.28% (active)	12.5%	-28.7% (active)	10.6%	13.7%	–	16.5%	4.41% (active)	12.1%	10.1%	-9.98% (active)	20.2%	23.1%	8.64% (active)	41.9%	4.34% (active)
CCCCC(=O)Nc1ncc(Cc2ccc(Cl)cc2)s1	90.3	82%	86.8%	68.8%	60.7%	69.7%	50.1%	53.1%	80.7%	–	89%	37.5%	81.3%	62.3%	56.4%	79.6%	74.6%	73.5%	80.7%	61.1%
CS(=O)(=O)Nc1cc(-c2ccc3ncnc(Nc4ccc5c(cnn5Cc5ccccn5)c4)c3c2)cnc1Cl	76.7	81.3%	86.2%	68.8%	85.8%	2.29% (active)	67.9%	89.2%	84.3%	93.1%	90%	92.1%	39.5%	71.5%	72.8%	51.5%	91.5%	69.9%	88.1%	75.5%
COc1ccc(-c2nnc(-c3ccc4c(c3)nc(-c3ccncc3)n4C3CCCCC3)o2)cc1	72.8	63.6%	82%	67.7%	73.7%	44.8%	61.4%	59.2%	66.3%	59.2%	68.5%	43.3%	82%	63.8%	69.7%	66.7%	67.7%	70.3%	77.6%	70.5%
CC1=Nc2cnc(Nc3ccc(OCCN4CCCC4)cc3)nc2Nc2ccccc21	80.4	77.8%	44.6%	86.4%	64.2%	43.2%	73.9%	86.5%	54%	72.2%	56.1%	39.6%	68%	59.7%	36%	63.9%	85.6%	68.6%	89.3%	52.6%
O=C(Nc1ccc(-c2nc(N3CCOCC3)c3cccn3n2)cc1)Nc1cccnc1	17.2	-5.75% (active)	0.902% (active)	-3.37% (active)	7.47% (active)	-22.5% (active)	4.32% (active)	0.989% (active)	-12.7% (active)	–	5.28% (active)	15.2%	-29.9% (active)	-0.801% (active)	-30.5% (active)	11.9%	-36.4% (active)	-39.8% (active)	-11.7% (active)	-0.739% (active)
CCOC(=O)c1cc(-c2ccc([N+](=O)[O-])cc2)n(-c2ccc(C(=O)O)c(O)c2)c1C	58.8	83.5%	103%	103%	65.2%	49.6%	9.5% (active)	47.7%	71.3%	99.1%	88.6%	45.1%	80.6%	80.7%	39%	85.8%	69.8%	85.4%	46.2%	90%
O=c1c2cc(-c3ccccc3)sc2nc2sc(-c3ccccc3)nn12	98.9	104%	104%	102%	100%	84.3%	95.7%	91.6%	93%	109%	103%	93.8%	94.1%	110%	93.2%	100%	98.8%	107%	90.9%	97.9%
